What all share (design): scale not given: direction of the effect not stated beside the values
In test [1] the target is Protein translocase subunit SecA (Escherichia coli (strain K12)) (UniProt P10408). The experiment in a line: Assay to Identify E. coli SecA ATPase Inhibitors. In kind it is functional. Conditions: 30 µM.
Test [2] deals with T1, Ubiquitin-activating enzyme e1, putative (Leishmania donovani (strain BPK282A1)) (UniProt E9BSI1).
T1 sequence (whole entry): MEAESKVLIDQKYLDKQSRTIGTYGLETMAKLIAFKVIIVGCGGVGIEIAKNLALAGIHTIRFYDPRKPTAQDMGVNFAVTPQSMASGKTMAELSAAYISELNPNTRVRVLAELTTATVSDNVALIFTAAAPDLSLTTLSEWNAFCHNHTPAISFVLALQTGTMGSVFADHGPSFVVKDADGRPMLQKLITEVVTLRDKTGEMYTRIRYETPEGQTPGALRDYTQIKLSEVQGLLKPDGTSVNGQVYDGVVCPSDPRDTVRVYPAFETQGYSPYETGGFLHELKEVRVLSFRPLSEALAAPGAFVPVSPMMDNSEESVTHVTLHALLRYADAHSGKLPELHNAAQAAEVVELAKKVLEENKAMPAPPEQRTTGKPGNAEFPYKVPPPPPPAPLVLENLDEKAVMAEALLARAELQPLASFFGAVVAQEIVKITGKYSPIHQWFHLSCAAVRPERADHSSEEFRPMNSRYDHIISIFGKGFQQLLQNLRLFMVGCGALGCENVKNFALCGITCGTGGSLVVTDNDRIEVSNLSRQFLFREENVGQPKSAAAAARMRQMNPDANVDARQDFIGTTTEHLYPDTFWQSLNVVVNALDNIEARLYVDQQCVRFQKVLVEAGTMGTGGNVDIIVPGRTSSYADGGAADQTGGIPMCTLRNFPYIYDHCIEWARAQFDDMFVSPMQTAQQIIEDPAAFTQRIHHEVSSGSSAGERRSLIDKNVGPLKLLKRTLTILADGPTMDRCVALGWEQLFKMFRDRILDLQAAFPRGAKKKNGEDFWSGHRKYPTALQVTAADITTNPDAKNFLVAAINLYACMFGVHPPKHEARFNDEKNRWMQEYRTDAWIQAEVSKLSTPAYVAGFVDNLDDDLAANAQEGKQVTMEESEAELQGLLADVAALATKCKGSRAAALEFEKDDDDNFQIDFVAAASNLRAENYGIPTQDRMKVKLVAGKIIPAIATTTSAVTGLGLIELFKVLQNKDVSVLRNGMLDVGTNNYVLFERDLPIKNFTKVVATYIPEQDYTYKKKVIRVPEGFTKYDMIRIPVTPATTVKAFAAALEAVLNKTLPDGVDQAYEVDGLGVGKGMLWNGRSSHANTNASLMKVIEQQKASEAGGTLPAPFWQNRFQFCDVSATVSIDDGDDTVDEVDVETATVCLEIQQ
The experiment in a line: Leishmania donovani Ubiquitin Activating Enzyme (LdE1). The format is functional. Conditions: 30 µM.

In test [3] the target is AMP-activated protein kinase, AMPK (Homo sapiens) (UniProt P54646+O43741+P54619+Q9UGJ0+Q9Y478+Q13131+Q9UGI9). Put plainly: AMP-dependent Kinase enzyme assay. An in vitro enzyme assay that detects ADP turnover that is directly proportional to AMPK activity. This uses naive AMPK that is activated during the assay with MK-8722. Conditions: 30 µM. The format is functional.
Test [4] addresses Sialic acid-binding Ig-like lectin 9 (Homo sapiens) (UniProt Q9Y336). The experiment in a line: Hs-Siglec9 ALPHAscreen SOP 20170721. Conditions: 10 µM. (Alpha assays give light when donor and acceptor beads are brought close together.)
The next test relates to Trypanosoma cruzi. The experiment in a line: Trypanosoma cruzi phosphomannomutase and mannose-1-phosphate guanylyltransferase assay. The format is functional. Conditions: 10 µM.
In test [5] the target is T2, Arginase-2, mitochondrial (Homo sapiens) (UniProt P78540).
T2 sequence (whole entry): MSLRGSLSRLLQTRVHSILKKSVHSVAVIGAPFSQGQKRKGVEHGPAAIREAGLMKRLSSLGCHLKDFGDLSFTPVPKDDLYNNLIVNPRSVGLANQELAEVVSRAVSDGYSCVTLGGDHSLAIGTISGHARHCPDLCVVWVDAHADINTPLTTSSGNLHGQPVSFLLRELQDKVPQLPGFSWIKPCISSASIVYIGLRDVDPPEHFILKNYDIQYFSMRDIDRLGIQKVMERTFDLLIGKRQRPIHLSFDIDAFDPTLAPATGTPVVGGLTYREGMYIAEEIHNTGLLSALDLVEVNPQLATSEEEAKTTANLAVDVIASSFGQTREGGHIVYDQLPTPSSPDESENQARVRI
The experiment in a line: in vitro enzyme assay to detect the production of urea directly proportional to the activity of Arginase II. Also: in the data most compounds retested in dose-response had high values. Conditions: 33.3 µM. In kind it is functional.

The target in test [6] is T3, Proteasome subunit beta (Trypanosoma cruzi) (UniProt O96673).
T3 sequence (whole entry): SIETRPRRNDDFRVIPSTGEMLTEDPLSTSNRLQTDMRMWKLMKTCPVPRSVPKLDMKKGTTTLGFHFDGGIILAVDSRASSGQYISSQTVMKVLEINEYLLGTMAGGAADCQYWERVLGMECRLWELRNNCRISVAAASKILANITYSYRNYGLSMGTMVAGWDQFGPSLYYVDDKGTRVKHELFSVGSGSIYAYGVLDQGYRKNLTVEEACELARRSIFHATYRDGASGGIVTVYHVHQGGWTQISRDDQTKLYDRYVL
The experiment in a line: Trypanosoma cruzi proteasome chymotrypsin-like activity (TcProtChymo) assay. Also: in the data most compounds retested in dose-response had high values. Conditions: 9.37 µM. The format is functional.

For a further test, the species on record is Homo sapiens. Put plainly: To identify inhibition of the IFN signalling (Jak-Stat) pathway via expression of an eGFP reporter gene under the control of an IFN-stimulated response element (ISRE) containing MxA promoter. The format is functional. Conditions: 30 µM. For orientation: In a reporter assay the amount or activity of a reporter protein is the signal.

The target in test [7] is T4, Tyrosyl-tRNA synthetase, putative (Trypanosoma cruzi (strain CL Brener)) (UniProt Q4DSP6).
T4 sequence (whole entry): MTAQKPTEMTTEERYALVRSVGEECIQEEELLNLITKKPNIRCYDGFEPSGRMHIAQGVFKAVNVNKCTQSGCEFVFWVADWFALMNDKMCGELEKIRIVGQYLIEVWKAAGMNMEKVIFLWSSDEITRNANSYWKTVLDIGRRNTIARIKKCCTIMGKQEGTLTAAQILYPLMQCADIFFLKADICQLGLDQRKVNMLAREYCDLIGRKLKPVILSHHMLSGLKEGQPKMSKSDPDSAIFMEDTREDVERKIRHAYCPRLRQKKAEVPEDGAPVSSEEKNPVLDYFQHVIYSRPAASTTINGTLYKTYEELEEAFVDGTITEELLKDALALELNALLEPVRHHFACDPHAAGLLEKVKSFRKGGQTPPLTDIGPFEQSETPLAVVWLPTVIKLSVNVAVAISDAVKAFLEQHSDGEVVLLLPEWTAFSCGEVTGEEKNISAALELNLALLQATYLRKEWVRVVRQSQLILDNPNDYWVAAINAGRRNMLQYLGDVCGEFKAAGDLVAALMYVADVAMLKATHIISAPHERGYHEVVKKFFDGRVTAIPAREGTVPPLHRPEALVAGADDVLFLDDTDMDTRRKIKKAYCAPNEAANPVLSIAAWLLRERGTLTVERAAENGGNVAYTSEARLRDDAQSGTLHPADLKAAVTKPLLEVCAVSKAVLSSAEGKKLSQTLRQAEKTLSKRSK
Put plainly: Trypanosoma cruzi tyrosyl tRNA synthetase (TcYRS) _High Tyrosine SOP. Also: in the data most compounds retested in dose-response had high values. Conditions: 30 µM. In kind it is functional.

Test [8] deals with T4, Tyrosyl-tRNA synthetase, putative (Trypanosoma cruzi (strain CL Brener)). The experiment in a line: Trypanosoma cruzi tyrosyl tRNA synthetase (TcYRS) SOP. Conditions: 30 µM. In kind it is functional.
Test [9] concerns the target Chromo domain-containing protein 1 (Saccharomyces cerevisiae (strain ATCC 204508 / S288c) (Baker's yeast)) (UniProt P32657). The experiment in a line: ScCHD-1 Enzyme Inhibition Assay. Also: in the data most compounds retested in dose-response had high values. In kind it is functional. Conditions: 30 µM.

For part of these data: Measured potencies and affinities stand elsewhere.

Sequence of Sialic acid-binding Ig-like lectin 9 (Homo sapiens) (Q9Y336 whole entry): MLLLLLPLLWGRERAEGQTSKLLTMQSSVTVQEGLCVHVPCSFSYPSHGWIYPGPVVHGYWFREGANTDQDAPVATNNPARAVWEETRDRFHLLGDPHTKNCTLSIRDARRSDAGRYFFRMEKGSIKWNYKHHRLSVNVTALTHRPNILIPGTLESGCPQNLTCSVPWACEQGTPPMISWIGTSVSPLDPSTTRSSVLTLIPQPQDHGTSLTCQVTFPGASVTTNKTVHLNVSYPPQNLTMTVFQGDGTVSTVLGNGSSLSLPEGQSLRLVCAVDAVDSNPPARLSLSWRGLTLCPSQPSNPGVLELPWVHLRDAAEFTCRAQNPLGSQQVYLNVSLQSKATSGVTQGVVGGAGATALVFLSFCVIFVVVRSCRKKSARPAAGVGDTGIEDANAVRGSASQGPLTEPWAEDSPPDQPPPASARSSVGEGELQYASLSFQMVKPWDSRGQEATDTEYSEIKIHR
Sequence of Protein translocase subunit SecA (Escherichia coli (strain K12)) (P10408 whole entry): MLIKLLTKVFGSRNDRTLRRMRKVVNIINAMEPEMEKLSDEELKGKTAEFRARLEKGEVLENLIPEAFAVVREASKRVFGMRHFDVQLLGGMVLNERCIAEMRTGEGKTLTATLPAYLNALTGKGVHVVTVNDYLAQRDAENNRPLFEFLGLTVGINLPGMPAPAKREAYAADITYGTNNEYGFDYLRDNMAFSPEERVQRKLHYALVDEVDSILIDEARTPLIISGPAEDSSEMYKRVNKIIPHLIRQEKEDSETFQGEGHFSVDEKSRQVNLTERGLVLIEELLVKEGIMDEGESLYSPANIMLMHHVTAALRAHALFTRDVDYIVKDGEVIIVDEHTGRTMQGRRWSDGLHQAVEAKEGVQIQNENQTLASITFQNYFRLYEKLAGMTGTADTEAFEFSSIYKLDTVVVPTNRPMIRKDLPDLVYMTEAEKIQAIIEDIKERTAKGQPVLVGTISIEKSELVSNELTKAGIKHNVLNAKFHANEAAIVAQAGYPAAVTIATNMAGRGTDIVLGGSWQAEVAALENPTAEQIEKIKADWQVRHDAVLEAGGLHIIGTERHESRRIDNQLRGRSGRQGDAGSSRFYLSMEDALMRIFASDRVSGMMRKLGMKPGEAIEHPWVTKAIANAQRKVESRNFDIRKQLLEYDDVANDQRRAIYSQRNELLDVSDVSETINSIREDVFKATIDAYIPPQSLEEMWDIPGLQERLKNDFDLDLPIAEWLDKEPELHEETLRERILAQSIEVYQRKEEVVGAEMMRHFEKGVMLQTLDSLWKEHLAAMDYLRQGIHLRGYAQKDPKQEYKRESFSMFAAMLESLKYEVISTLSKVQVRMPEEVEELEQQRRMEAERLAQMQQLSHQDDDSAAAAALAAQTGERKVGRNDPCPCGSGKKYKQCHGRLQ
Sequence of Chromo domain-containing protein 1 (Saccharomyces cerevisiae (strain ATCC 204508 / S288c) (Baker's yeast)) (P32657 whole entry, the tested form may be a part): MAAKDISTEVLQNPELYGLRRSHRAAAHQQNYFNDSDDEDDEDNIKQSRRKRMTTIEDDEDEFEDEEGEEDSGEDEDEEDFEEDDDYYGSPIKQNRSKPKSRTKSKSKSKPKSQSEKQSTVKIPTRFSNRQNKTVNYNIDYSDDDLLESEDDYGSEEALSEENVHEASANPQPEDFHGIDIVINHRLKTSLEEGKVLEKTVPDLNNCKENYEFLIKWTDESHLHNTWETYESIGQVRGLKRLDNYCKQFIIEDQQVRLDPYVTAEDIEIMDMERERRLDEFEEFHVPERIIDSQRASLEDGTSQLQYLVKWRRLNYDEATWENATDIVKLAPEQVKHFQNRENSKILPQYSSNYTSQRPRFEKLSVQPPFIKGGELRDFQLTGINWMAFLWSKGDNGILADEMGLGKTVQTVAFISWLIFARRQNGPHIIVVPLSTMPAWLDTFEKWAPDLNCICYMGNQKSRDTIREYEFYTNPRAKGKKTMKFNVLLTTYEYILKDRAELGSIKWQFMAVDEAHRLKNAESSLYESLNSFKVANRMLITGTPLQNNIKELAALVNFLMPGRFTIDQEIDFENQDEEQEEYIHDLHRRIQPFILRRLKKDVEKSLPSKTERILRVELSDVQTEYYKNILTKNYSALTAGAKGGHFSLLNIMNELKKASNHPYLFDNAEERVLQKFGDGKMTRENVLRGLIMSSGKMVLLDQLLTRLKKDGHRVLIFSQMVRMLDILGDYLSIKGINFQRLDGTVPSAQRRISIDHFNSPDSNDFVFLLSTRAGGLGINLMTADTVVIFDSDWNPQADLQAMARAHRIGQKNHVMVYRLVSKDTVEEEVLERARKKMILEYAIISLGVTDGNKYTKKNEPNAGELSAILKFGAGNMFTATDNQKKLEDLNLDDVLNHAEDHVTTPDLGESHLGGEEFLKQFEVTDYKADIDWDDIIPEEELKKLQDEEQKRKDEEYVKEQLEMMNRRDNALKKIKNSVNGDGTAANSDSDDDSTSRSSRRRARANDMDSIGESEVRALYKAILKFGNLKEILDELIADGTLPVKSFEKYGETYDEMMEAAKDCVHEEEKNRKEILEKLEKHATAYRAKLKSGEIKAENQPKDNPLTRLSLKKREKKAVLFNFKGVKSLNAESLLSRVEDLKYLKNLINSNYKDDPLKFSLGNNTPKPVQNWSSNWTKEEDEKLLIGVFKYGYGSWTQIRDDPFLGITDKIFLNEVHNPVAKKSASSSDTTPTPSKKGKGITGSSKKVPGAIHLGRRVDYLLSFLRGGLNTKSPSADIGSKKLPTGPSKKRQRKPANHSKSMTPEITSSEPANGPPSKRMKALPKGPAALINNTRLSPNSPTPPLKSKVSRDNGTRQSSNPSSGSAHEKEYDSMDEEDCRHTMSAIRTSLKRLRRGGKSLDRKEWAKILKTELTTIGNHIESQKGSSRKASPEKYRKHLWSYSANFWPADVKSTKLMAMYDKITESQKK

Consider `COCCCN(CCOC)C(=O)Nc1ccccc1Br`, for which the Percent Effect in test [1] was 0.00988%; in test [2] it was -5.26%; in [3], 4.89%; in test [4], -4.8%; in the test with Trypanosoma cruzi it was -1.46%; in [5], -10.7%. For the same compound, the Percent Effect in test [6] was 2.01%; in the test filed under Homo sapiens it was -13.7%; in test [7], 3.19%; in test [8], 2.6%; in [9] it was 0.558%.
In the case of `CSCC(C)(O)CNC(=O)c1ccc(Br)cc1C` (stereo unspecified), the Percent Effect in [1] was 0.706%; in test [2] it was 0%; in [3], 2.08%; in [4] it was -6.13%; with Trypanosoma cruzi, -1.27%; in [5], -1.74%. The Percent Effect in test [6] is 8.15%; in the test listed under Homo sapiens, -5.12%; in [7], 2.15%; in test [8], 6.17%; in [9], 0.55%.
With `COCCC1COC2(CCN(C(=O)c3ccco3)CC2)C1` (stereo unspecified), the Percent Effect in test [1] was -2.43%; in test [2] it was 13.3%; in [3], 5.93%; in test [4], 0.194%; with Trypanosoma cruzi, -0.787%; in test [5] it was 3.5%. In addition, the Percent Effect was 0.264% in test [6]; 0.48% in the test filed under Homo sapiens; 8.51% in test [7]; 16.7% in test [8]; -2.69% in [9].
As for `COc1ccc(CN(Cc2cncn2C)CC2CCCO2)c(OC)c1` (stereo unspecified), the Percent Effect in test [1] was -2.55%; in [2] it was 17.6%; in test [3] it was 4.23%; in test [4], -4.44%; with Trypanosoma cruzi, -0.79%; in test [5] it was 0.696%. Further, the Percent Effect in test [6] is 20%; in the test listed under Homo sapiens, 17.5%; in test [7], 5.38%; in [8], 14.3%; in [9] it was -18.5%.
`NC(=O)NCCC(=O)NCc1cccnc1N1CCc2ccccc2C1`: the Percent Effect in test [1] was -1.28%; in [2], 18.9%; in test [3] it was -5.95%; in test [4], 12.4%; in the test on Trypanosoma cruzi, 6.75%; in [5], -3.23%. The Percent Effect was 4.89% in test [6]; 1.04% in the test filed under Homo sapiens; 7.53% in [7]; 23.5% in test [8]; -7.12% in test [9].
Regarding `CCCc1noc(CCC(=O)N2CCCC2c2noc(C3CC3)n2)n1` (stereo unspecified), the Percent Effect in test [1] was -5.01%; in [2], 10.1%; in test [3] it was 1.8%; in [4] it was 21.9%; in the test on Trypanosoma cruzi it was -0.85%; in test [5] it was 1.52%. The Percent Effect in [6] was -1.56%; in the test listed under Homo sapiens, 12%; in [7] it was 1.48%; in test [8], 1.27%; in [9], -2.93%.

These data come from ChEMBL document CHEMBL3988442, “University of Dundee, Small-Polar-MMV Screening Library” (2021).
